Bioassay records: PubChem BioAssay, National Center for Advancing Translational Sciences (NCATS)
DT40 TDP1 CPT: qHTS for Inhibitors of human tyrosyl-DNA phosphodiesterase 1 (TDP1): qHTS in cells in presence of CPT; chicken DT40 Tdp1-/-;hTDP1 cells + 20 nM CPT, ATP luminescence, 48 h; Potency, µM (doses to about 46.2 µM), most hits filed as inhibitors; actives 12% (n = 420,000); AID 686979, 2013; further: nearly all actives have a fitted effect of over 55% in size
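Chicken DT40 Tdp1-/- cells stably complemented with human TDP1 were seeded at 400 cells/well in medium containing 20 nM camptothecin, exposed to pin-transferred compounds, and grown at 37 °C for at least 48 hr. Viability was read as ATP luminescence.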
ClpP mod: qHTS Assay for Activators of ClpP. AID 651965, 2013. purified B. subtilis ClpP, FRET peptide cleavage, 20 min. actives 1.9% (n = 340,000). Potency, µM (titrated, usually from 57.5 µM); active means well fitted falling curve with a large enough effect; inconclusive means small, poorly fitted or top-dose-only effect; inactive means no such curve, though single readings can be large or run the other way; further: the source files actives as falling curves though it sought activators and does not explain the sign; nearly all actives have a fitted effect of over 65% in size
Target sequence (P80244 whole entry, looked up): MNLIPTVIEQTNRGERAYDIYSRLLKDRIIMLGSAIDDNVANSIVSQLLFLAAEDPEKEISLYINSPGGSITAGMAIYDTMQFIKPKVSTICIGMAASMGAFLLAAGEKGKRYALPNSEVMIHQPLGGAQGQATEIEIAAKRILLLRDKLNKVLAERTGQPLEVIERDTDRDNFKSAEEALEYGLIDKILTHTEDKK
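FRET quenching reversal measured ClpP activation: 10 microg/mL B. subtilis ClpP at pH 8 with the FRET-FV decapeptide, read at 430 nm after 320 nm excitation. The 20-min minus 0-min signal was scaled between DMSO/no-enzyme wells and ADEP (5.8 microM final).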
TDP1 cell noCPT: qHTS for Inhibitors of human tyrosyl-DNA phosphodiesterase 1 (TDP1): qHTS in cells in absence of CPT | actives 15% (n = 420,000) | DT40 Tdp1-/- hTDP1 cells, no CPT, ATP luminescence, 48 h | Potency, µM (series often up to 46.2 µM), hits mostly inhibitors; further: nearly all actives have a fitted effect of over 55% in size
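No-CPT arm: Tdp1-/-;hTDP1 DT40 cells (400/well) plus compounds, incubated ≥48 hr at 37 °C. Readout CellTiter-Glo luminescence.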
TDP1 block: qHTS Assay for Inhibitors of Tyrosyl-DNA Phosphodiesterase (TDP1); actives 0.28% (n = 350,000); recombinant TDP1, AlphaScreen DNA substrate cleavage; Potency, µM (highest dose often 130 µM), most hits filed as inhibitors; Tyrosyl-DNA phosphodiesterase 1 (Homo sapiens), Q9NUW8; further: nearly all actives have a fitted effect of over 40% in size
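Recombinant human Tdp1 (E. coli-expressed, 1 nM final) preincubated with compounds 15 min at room temperature, then 5'-biotin/3'-phosphotyrosine-FITC DNA substrate (15 nM final) added for 5 min. AlphaScreen beads (10 ug/ml final) added 10 min; cleavage lowers signal.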
Of the large screens only hits and unclear results are named; the others gave an inactive call. Most compounds without a hit are left out; they make up all but 17% or so of the library. Unless noted, the call rests on the fitted dose curve; in most records, active means well fitted curve in the direction sought with a large enough effect; inconclusive means small, poorly fitted or top-dose-only effect, or another doubt; inactive means no such curve, though single readings can be large; an effect the other way counts as inactive or inconclusive.

COc1ccc(-c2csc(NC(=O)CCN3C(=O)C4CC=CCC4C3=O)n2)cc1OC (stereo not given)	DT40 TDP1 CPT 21µM, TDP1 cell noCPT 18µM
Cc1ccc(CNC(=O)CCC(=O)N2CC3CCCN3c3ccccc32)cc1 (stereo not given)	DT40 TDP1 CPT 5.17µM, TDP1 cell noCPT 18.4µM
COc1cccc(CN2CCOc3ccc(CN4C[C@@H](C)O[C@@H](C)C4)cc3C2)c1OC	none (no result: ClpP mod, TDP1 block)
O=C(C1CCC1)N1CCc2cc(S(=O)(=O)NCCN3CCN(c4ccccc4F)CC3)ccc21	DT40 TDP1 CPT inconclusive, TDP1 cell noCPT 23µM
O=S1(=O)CCO[C@H]2Cc3ccccc3[C@H]2N1Cc1cccc(Cl)c1	DT40 TDP1 CPT inconclusive, TDP1 cell noCPT 18µM (no result: TDP1 block)
Cc1ccccc1C(=O)Nc1ccc(N(C)C)c2ccccc12	DT40 TDP1 CPT inconclusive, TDP1 cell noCPT 3.7µM (no result: ClpP mod, TDP1 block)
COc1ccc(C2(C(=O)NCC3Cc4cccc(-c5cccnc5)c4O3)CCCC2)cc1 (stereo not given)	TDP1 cell noCPT inconclusive (no result: ClpP mod, TDP1 block)
COc1ccc(C2c3c(n(C)c4ccccc34)C(=O)N2CC(=O)Nc2ccc(Cl)cc2)cc1 (stereo not given)	DT40 TDP1 CPT 18.4µM, ClpP mod 17.8µM, TDP1 cell noCPT inconclusive
Cc1ccc(NC(=O)/C(C#N)=C/c2cc(C)n(-c3ccc(N4CCOCC4)c([N+](=O)[O-])c3)c2C)c(C)c1	DT40 TDP1 CPT 7.3µM, TDP1 cell noCPT 8.2µM
Cc1cc(C(=O)COc2cccc(-n3cnnn3)c2)c(C)n1-c1ccccc1	DT40 TDP1 CPT 23µM, TDP1 cell noCPT 21µM
Fc1cccc(CN2CCc3nc(Nc4ccc5c(c4)OCCO5)ncc3C2)c1F	DT40 TDP1 CPT inconclusive, TDP1 cell noCPT 26µM
COc1ccc(NC(=O)COC(=O)CNC(=O)c2cccs2)cc1Cl	none
CC(C)CCc1noc(CN2CCN(CC(=O)NC(C)C)CC2)n1	DT40 TDP1 CPT 25.9µM, TDP1 cell noCPT 25.9µM (no result: ClpP mod, TDP1 block)
CSCC[C@H](NC(=O)Nc1ccc(S(N)(=O)=O)cc1)C(=O)O	none (no result: TDP1 block)
CC1CN(CCCSc2ccc(Cl)cc2)CC(C)O1 (stereo not given)	DT40 TDP1 CPT inconclusive, TDP1 cell noCPT inconclusive (no result: ClpP mod)
Cc1ccc(OCCOC(=O)c2c(-c3ccccc3)noc2C)cc1	DT40 TDP1 CPT inconclusive, TDP1 cell noCPT inconclusive (no result: ClpP mod)
CC(=O)Nc1ccc(-n2nnnc2SCC(=O)Nc2cccc(NC(=O)c3ccco3)c2)cc1	none (no result: TDP1 block)
COc1ccc(NC(=O)N2CCc3nc(-c4ccccc4)c4c(c3C2)CO[C@@H](C)C4)cc1	none (no result: DT40 TDP1 CPT, ClpP mod, TDP1 cell noCPT)
Cc1ccc(C)c(Cn2c3ccccc3c3cnn(CC(=O)NCCN4CCOCC4)c(=O)c32)c1	DT40 TDP1 CPT 16µM, TDP1 cell noCPT 18µM
COc1ccc(OC)c(CN2CCC3(CCC(CNC(=O)c4ccco4)O3)CC2)c1 (stereo not given)	none (no result: ClpP mod, TDP1 block)
CC1(C(=O)Nc2cccc(Br)c2)Cc2ccccc2C(=O)O1 (stereo not given)	none
CCOC(=O)CN(C(=O)CSc1nnc(-c2cccc(OC)c2)o1)c1ccc(F)cc1	DT40 TDP1 CPT inconclusive, TDP1 cell noCPT 16.4µM
CN(C)CCNc1ncnc2c1ncn2[C@H]1CN(Cc2ccc(-c3ccccc3)cc2)C[C@@H](CO)O1	DT40 TDP1 CPT 29µM, TDP1 cell noCPT 21µM (no result: TDP1 block)
Cc1ccc(S(=O)(=O)N2CCC(=O)N(C(COCc3cccc(C(F)(F)F)c3)C(C)C)CC2)cc1 (stereo not given)	DT40 TDP1 CPT 16µM, TDP1 cell noCPT 21µM
c1ccc(C2COC(c3cccs3)=N2)cc1 (stereo not given)	none
CCOC(=O)C1=CN(Cc2ccco2)S(=O)(=O)N(C)C1CC (stereo not given)	DT40 TDP1 CPT inconclusive
CCOC(=O)Cc1csc(/N=C/c2c(O)n(-c3ccccc3C(F)(F)F)c(=O)c3ccccc23)n1	DT40 TDP1 CPT 20.6µM, TDP1 cell noCPT inconclusive
Cc1ccc(C(=O)NCCC(C)C)cc1NC(=O)c1nsc2ccccc12	DT40 TDP1 CPT 16µM, TDP1 cell noCPT inconclusive
